PubChem BioAssay (NCI)
Compounds without any hit were thinned out: in the full panel of roughly 83,000, 20% have a hit.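 Assay: single dose, 48 h. Readout: percent growth (0 = no net growth; negative = cell death). Active: <10.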 Active and inactive are the calls of the source.

What follows are compounds tested on SK-MEL-28 melanoma (assay: NCI-60 one-dose screen, 48 h (100 = growth as untreated, 0 = no growth, -100 = all killed)). Conditions: 10 µM.

| Compound | growth |
| --- | --- |
| Cc1ccc(C(=O)N2C/C(=C/c3ccc(F)cc3)C(=O)/C(=C/c3ccc(F)cc3)C2)cc1 | 105% (inactive) |
| COc1cc(NC(=O)CCSc2nc3ccc(C)cc3c(=O)n2Cc2ccccc2)cc(OC)c1OC | 74% (inactive) |
| O=C(Nc1cccc(-n2cc(-c3ccncc3)c(-c3cc(O)cc(Cl)c3)n2)c1)Nc1ccc(Cl)c(C(F)(F)F)c1 | -13.5% (active) |
| CCC(=O)N1C/C(=C/c2ccc(Br)cc2)C(=O)/C(=C/c2ccc(Br)cc2)C1 | -72.4% (active) |
| COc1cc(Cl)cc(-c2nn(-c3cccc(NC(=O)c4ccc(N5CCOCC5)c(C(F)(F)F)c4)c3)cc2-c2ccncc2)c1 | 53.2% (inactive) |
| O=C(C[P+](c1ccccc1)(c1ccccc1)c1ccccc1)C[P+](c1ccccc1)(c1ccccc1)c1ccccc1 | -42% (active) |
| Nc1ccn(C2CC(O)C(CO)O2)c(=O)n1 (centres undefined) | 120% (inactive) |
| COc1ccc(Nc2nc3ccc(NC(=O)NC4CCCCC4)cc3[nH]c2=O)cc1 | 93.1% (inactive) |
| CC1(C)CCC(=NNC(N)=S)CC1 | 115% (inactive) |
| CCOC(=O)C1(CC(C)C)CCOC1=O (centres undefined) | 103% (inactive) |
| N#Cc1cc(-c2cc3ccccc3o2)oc1N | 41.2% (inactive) |
| COc1ccc(-c2nc3ncccn3c2-c2nnc(-c3ccsc3C)o2)cc1 | 78.2% (inactive) |
| Oc1[nH]c2cc(Cl)ccc2c1/C=c1/ccc2c(c1)N=C(c1cc(F)cc(F)c1)N=2 | 40.1% (inactive) |
| CCCCCCCCCCCC[n+]1ccc(C(N)=O)cc1 | 57.8% (inactive) |
| COc1ccc2c(c1)O/C(=C\c1ncc([N+](=O)[O-])n1C)C2=O | -31.9% (active) |
| N#Cc1cccc(OCc2nc(N)nc(N)c2-c2ccc(Cl)c(Cl)c2)c1 | 53.4% (inactive) |
| Cc1cs/c(=N\NC(=O)c2cc(-c3cc4ccccc4o3)nn2-c2ccccc2)n1-c1ccccc1 | 102% (inactive) |
| CC1(C)OC2=C(CC1Br)C(=O)C(=O)c1ccccc12 (centres undefined) | -94% (active) |
| Cc1occc1-c1nnc(SCC(=O)c2ccc(NC(=O)CC(C)C)cc2)o1 | 123% (inactive) |
| CCN(CC)CCOc1nc2ccccc2c2c1-c1ccc(OC)cc1C2=O | 4.25% (active) |

| Compound | growth |
| --- | --- |
| COc1ccc(Nc2ncnc3c2c(SC)nn3-c2ccccc2)cc1 | 99.1% (inactive) |
| O=C(CC(C(=O)c1ccccc1)N1CCOCC1)c1ccccc1 (centres undefined) | 92.2% (inactive) |
| COc1cc(-c2cc(/C=C/C(=O)c3ccc(Cl)c(Cl)c3)[nH]n2)cc(OC)c1OC | 96.1% (inactive) |
| COc1ccc(-c2nc(-c3nc4ccc(OC)cc4[nH]3)cc3c2[nH]c2ccccc23)cc1 | 47.7% (inactive) |
| O=C(O)c1ccc(P(=O)(O)O)c([N+](=O)[O-])c1 | 110% (inactive) |
| COc1ccc2c(c1)O/C(=C\c1ccc([N+](=O)[O-])s1)C2=O | 81.4% (inactive) |
| COc1ccc2c(c1)sc1nc(-c3ccccc3)c(-c3cccnc3)n12 | 110% (inactive) |
| CCCCCC(=O)c1ccc(OCCCN2CCN(C(=O)OCC)CC2)cc1 | 98.3% (inactive) |
| CC(=O)n1c(-c2ccc(Cl)c(Cl)c2)cn(-c2ccc(Cl)cc2)c1=O | 7.17% (active) |
| C#Cc1ccc(-n2c(/C=C/c3ccc(O)cc3)nc3ncccc3c2=O)cc1 | 51.7% (inactive) |
| c1ccc(CNc2ncnc3scc(-c4cccs4)c23)nc1 | 96.7% (inactive) |
| O=C(Nc1ccncc1)C(=O)c1cn(S(=O)(=O)c2cccc3ccccc23)c2ccccc12 | 95.3% (inactive) |
| CCN(CC)Cc1cc(Nc2ccnc3cc(Cl)ccc23)ccc1OC | 108% (inactive) |
| O=C1Nc2ccc(Cl)cc2/C1=C\c1c(-c2ccc(Cl)cc2)nc2sc(C3CC3)nn12 | 46% (inactive) |
| Cc1cc(N(CCCNc2ccnc3cc(Cl)ccc23)Cc2ccc3c(c2)OCO3)nc(N2CCOCC2)n1 | -44.7% (active) |
| c1ccc(CO[C@H]2CO[C@H]3[C@@H]2OC[C@H]3OCc2ccccc2)cc1 | 105% (inactive) |
| Clc1cc2c(c(CSc3nc4ccccc4n4cccc34)c1)OCOC2 | 92.8% (inactive) |
| CCN(CC)CCOc1nc2ccc(OC)cc2c2c1-c1ccc(OC)cc1C2=O | -12.6% (active) |
| CCn1cc(C(=O)O)c(=O)c2cnc(N3CCCC3)nc21 | 113% (inactive) |
